Results on nine molecules are retold here after PubChem BioAssay (Tox21).

Results filed as inconclusive are left out. Active and inactive are the calls of the source. Unless noted, calls come from the whole dose curve.

The nature of assay [1]: Nuclear factor erythroid 2-related factor 2/antioxidant responsive element (Nrf2/ARE) small molecule agonists: luciferase reporter gene qHTS assay in human keratinocytes (AID 1919969). Note: nearly all actives have a fitted effect of over 35% in size. Note: potency is the fitted concentration of half-maximal effect. As to conditions: KeratinoSens HaCaT ARE-luciferase, luminescence, 24 h; series mostly up to 92.4 µM.
Assay [2] concerns the target Gonadotropin-releasing hormone receptor (Homo sapiens) (UniProt P30968). As to the kind of experiment: Human gonadotropin-releasing hormone receptor (GnRHR) small molecule agonists, calcium flux assay in GnRHR-HEK293 cells (AID 1920063). Note: nearly all actives have a fitted effect of over 35% in size. To be noted: calcium flux fluorescence, agonist mode; series mostly up to 57.6 µM. An outline of the steps: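 Fluorescence kinetics (480 nm excitation, 540 nm emission; 3 min, 1 s steps) report calcium mobilisation in human GnRHR-HEK293 cells in agonist mode. Dye incubation: 1 h, 37 C.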

In assay [3] the target is KiSS-1 receptor (Homo sapiens) (UniProt Q969F8). As to the kind of experiment: Human kisspeptin (KISS1R) small molecule agonists, calcium flux assay in KISS1R-HEK293 cells (AID 1920064; active = well fitted activation curve with a large enough effect in the repeat runs). As to conditions: KISS1R-HEK293, calcium flux fluorescence, agonist; series mostly up to 76.8 µM. An outline of the steps:
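Measures KISS1R agonism through calcium-sensitive dye fluorescence in stably transfected HEK293 cells, read for 3 min after pin-tool compound delivery; 15-point titrations in triplicate.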

Assay [4] can be described thus: G protein-coupled receptor (GPCR) small molecule agonists, calcium flux assay: HEK293 wild type cell line counter screen (AID 1920065). To be noted: HEK293 WT calcium flux, fluorescence, agonist mode; series mostly up to 57.6 µM. An outline of the steps: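 Readout: fluorescence at 480 nm excitation/540 nm emission, sampled at 1 s intervals for 3 min. Cells had been cultured 18 h, then dye-loaded 1 h at 37 C before compound or ATP addition.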

A short description of assay [5]: p53 small molecule agonists, cell-based qHTS assay with human liver microsomes: qHTS cell viability counter screen (AID 1963579). Note: nearly all actives have a fitted effect of over 45% in size. To be noted: p53RE-bla HCT-116 viability, ATP luminescence, 16 h, HLM; series mostly up to 66 µM. In short, it runs like this:
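Tox21 library compounds, delivered from DMSO stocks, were tested on p53RE-bla cells together with 0.5 mg/mL human liver microsomes and 0.5 mg/mL NADPH (final) over 16 h at 37 C; CellTiter-Glo luminescence served as the cytotoxicity measure.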
Background: qHTS replaces the single test concentration by a dilution series.

Assay [6] is described as follows: p53 small molecule agonists, cell-based qHTS assay with rat liver microsomes: qHTS cell viability counter screen (AID 1963580). Note: nearly all actives have a fitted effect of over 45% in size. As to conditions: p53RE-bla HCT-116 + rat microsomes, ATP viability, 16 h; series mostly up to 66 µM. In short, it runs like this: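 Viability is assessed in parallel with the p53 reporter read: HCT-116 p53RE-bla cells receive compounds plus rat microsomes and NADPH (0.5 mg/mL final apiece), incubate 16 h at 37 C, and then CellTiter-Glo luminescence is recorded.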

Assay [7] can be described thus: p53 small molecule agonists, cell-based qHTS assay: qHTS cell viability counter screen (AID 1963581). Note: nearly all actives have a fitted effect of over 45% in size. As to conditions: p53RE-bla HCT-116 viability, ATP luminescence, 16 h; series mostly up to 66 µM. An outline of the steps: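 In the same plates used for the p53 bla reporter, HCT-116 cells given compounds for 16 h at 37 C received CellTiter-Glo; luminescence was recorded 30 min later at room temperature.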

Assay [8] deals with 5-hydroxytryptamine receptor 2A (Homo sapiens) (UniProt P28223). In words: 5-hydroxytryptamine receptor 2A (HTR2A) small molecule antagonists, cell-based qHTS assay (AID 1963586). Note: nearly all actives have a fitted effect of over 45% in size. To be noted: HTR2A-CHO cells, DOI-induced calcium flux, fluorescence; series mostly up to 61.5 µM. In short, it runs like this:
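Antagonist-mode intracellular calcium assay: DOI (4 nM) added after 5 min compound pre-incubation at room temperature to dye-loaded HTR2A-CHO cells. Fluorescence followed for 3 min, sampled every second.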

For assay [9] the target is unchanged. As to the kind of experiment: 5-hydroxytryptamine receptor 2A (HTR2A) small molecule agonists, cell-based qHTS assay (AID 1963587). Note: nearly all actives have a fitted effect of over 30% in size. Note: potency is the fitted concentration of half-maximal effect. To be noted: HTR2A-CHO cells, calcium flux fluorescence, agonist mode; series mostly up to 76.8 µM. An outline of the steps: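 CHO cells stably expressing human HTR2A, plated 18 h, loaded with calcium dye 1 h at 37 C. Agonist mode: compounds added and intracellular calcium fluorescence recorded kinetically for 2 min at 1 sec intervals.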

In assay [10] the target is Muscarinic acetylcholine receptor M1 (Homo sapiens) (UniProt P11229). As to the kind of experiment: Cholinergic receptor muscarinic 1 (CHRM1) small molecule antagonists, cell-based qHTS assay (AID 1963588). Note: nearly all actives have a fitted effect of over 40% in size. As to conditions: CHRM1-CHO antagonist mode, calcium flux fluorescence; series mostly up to 61.5 µM. In short, it runs like this: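 CHRM1-CHO calcium-flux assay, antagonist mode. Cells were seeded 18 h, dye-loaded 1 h at 37 C and given compound for 5 min at RT, then acetylcholine was added at 50nM. FDSS fluorescence was read 3 min; 15 concentrations, three runs.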

Assay [11] has the same target. In words: Cholinergic receptor muscarinic 1 (CHRM1) small molecule agonists, cell-based qHTS assay (AID 1963589). Note: nearly all actives have a fitted effect of over 35% in size. To be noted: CHRM1-CHO cells, agonist mode, calcium flux fluorescence; series mostly up to 76.8 µM. In short, it runs like this: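 Each compound was tested at 15 concentrations across three independent runs on dye-loaded CHO cells stably expressing human CHRM1, reading intracellular calcium fluorescence kinetically at 1 sec intervals.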

The nature of assay [12]: cAMP Responsive Elements (CRE) small molecule agonists, cell-based qHTS assay (AID 1963590). Note: potency is the fitted concentration of half-maximal effect. As to conditions: CRE-bla HEK293T, beta-lactamase FRET ratio, 3 h; series mostly up to 92.4 µM. An outline of the steps: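 Cell line: CRE-bla HEK 293T; medium DMEM/10% dialyzed FBS/0.1 mM NEAA/1 mM pyruvate/25 mM HEPES; 3 h compound exposure; beta-lactamase FRET readout after 2 h substrate loading at RT.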

Assay [13] is described as follows: cAMP Responsive Elements (CRE) small molecule antagonists, cell-based qHTS assay (AID 1963591; active = well fitted inhibition curve with a large enough effect in the signal ratio in the repeat runs, not every such curve was filed as active; the % refers to the signal ratio). To be noted: CRE-bla HEK293T, beta-lactamase FRET ratio; series mostly up to 92.4 µM. In short, it runs like this:
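Inhibition of NKH477-driven (0.25 uM final) CRE-beta-lactamase signal in HEK293T cells, 3 h compound exposure at 37 °C, detected by FRET substrate fluorescence.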

The target in assay [14] is Beta-2 adrenergic receptor (Homo sapiens) (UniProt P07550). In words: Adrenergic beta2 receptor (ADRB2) small molecule antagonists, cell-based qHTS assay (AID 1963592). Note: nearly all actives have a fitted effect of over 50% in size. As to conditions: CHO-ADRB2 cells, isoproterenol-stimulated cAMP HTRF ratio, 0.5 h; series mostly up to 92.4 µM. An outline of the steps:
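Cells (CHO, stable ADRB2 overexpression) incubated 18-20hr at 37C; compounds added from DMSO; agonist mix (1nM isoproterenol, 100uM IBMX, 25uM Ro-20-1724) added; 0.5hr RT; d2-cAMP and anti-cAMP-cryptate added; 1hr RT; 665/615 nm read.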

Assay [15] addresses D(2) dopamine receptor (Homo sapiens) (UniProt P14416). In words: Dopamine D2 receptor (DRD2) small molecule agonists, cell-based qHTS assay (AID 1963594). Note: nearly all actives have a fitted effect of over 35% in size. As to conditions: HEK293-DRD2 cAMP HTRF, agonist mode, 30 min; series mostly up to 92.4 µM. In short, it runs like this:
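HEK293 cells stably expressing human DRD2, pre-treated with PDE inhibitor Ro20-1724 (0.1 mM final) and compound 10 min at room temperature, then stimulated with NKH477 (200nM […]) for 30 min. cAMP read by HTRF (665/620 nm).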

Assay [16] has the same target. As to the kind of experiment: Dopamine D2 receptor (DRD2) small molecule antagonists, cell-based qHTS assay (AID 1963595; active = well fitted inhibition curve with a large enough effect in the signal ratio in the repeat runs, with a control signal flat; the % refers to the signal ratio). To be noted: HEK293-DRD2 cAMP HTRF antagonist mode; series mostly up to 92.4 µM. An outline of the steps:
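DRD2-HEK293; 0.1 mM Ro20-1724; cpd 10 min RT; NKH477 200 nM + quinpirole 12 nM, 30 min RT; HTRF cAMP (cAMP-d2/anti-cAMP cryptate), 665/620 nm ratio after 1 h.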

A short description of assay [17]: p53 small molecule agonists, cell-based qHTS assay with rat liver microsomes (AID 1963578). As to conditions: HCT-116 p53RE-bla, beta-lactamase ratio, 16 h; series mostly up to 66 µM. An outline of the steps: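 Each plate received p53RE-bla cells, then compound, then rat liver microsomes and NADPH (both 0.5 mg/mL final). Plates were held 16 h at 37 C, and beta-lactamase activity was detected with LiveBLAzer over 2 h.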

Assay [18] has as its target Beta-2 adrenergic receptor (Homo sapiens) (UniProt P07550). As to the kind of experiment: Adrenergic beta2 receptor (ADRB2) small molecule agonists, cell-based qHTS assay (AID 1963593).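 Note: CHO cells stably overexpressing human ADRB2.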 To be noted: CHO-ADRB2 cells, cAMP HTRF, 30 min; series mostly up to 92.4 µM. An outline of the steps:
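CHO cells stably over-expressing ADRB2 were plated overnight at 37C, then dosed with compounds plus a stimulation mix containing 100uM IBMX and 25uM Ro-20-1724 for 0.5hr at room temperature. cAMP was measured by HTRF competition, 1hr.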

5-hydroxytryptamine receptor 2A (Homo sapiens), sequence (P28223 whole entry, looked up): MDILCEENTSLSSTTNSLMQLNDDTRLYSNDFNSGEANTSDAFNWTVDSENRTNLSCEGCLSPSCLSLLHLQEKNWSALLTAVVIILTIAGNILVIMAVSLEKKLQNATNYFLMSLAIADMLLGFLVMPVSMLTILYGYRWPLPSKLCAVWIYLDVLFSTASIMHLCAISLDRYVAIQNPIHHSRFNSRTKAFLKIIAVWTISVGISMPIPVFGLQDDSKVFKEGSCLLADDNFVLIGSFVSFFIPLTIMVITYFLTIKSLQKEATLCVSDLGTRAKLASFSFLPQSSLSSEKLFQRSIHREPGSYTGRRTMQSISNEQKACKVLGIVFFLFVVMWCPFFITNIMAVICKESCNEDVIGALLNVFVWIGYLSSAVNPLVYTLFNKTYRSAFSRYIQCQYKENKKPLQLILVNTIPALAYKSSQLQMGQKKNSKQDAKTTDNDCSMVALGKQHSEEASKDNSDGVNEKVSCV
KiSS-1 receptor (Homo sapiens), sequence (Q969F8 whole entry, looked up): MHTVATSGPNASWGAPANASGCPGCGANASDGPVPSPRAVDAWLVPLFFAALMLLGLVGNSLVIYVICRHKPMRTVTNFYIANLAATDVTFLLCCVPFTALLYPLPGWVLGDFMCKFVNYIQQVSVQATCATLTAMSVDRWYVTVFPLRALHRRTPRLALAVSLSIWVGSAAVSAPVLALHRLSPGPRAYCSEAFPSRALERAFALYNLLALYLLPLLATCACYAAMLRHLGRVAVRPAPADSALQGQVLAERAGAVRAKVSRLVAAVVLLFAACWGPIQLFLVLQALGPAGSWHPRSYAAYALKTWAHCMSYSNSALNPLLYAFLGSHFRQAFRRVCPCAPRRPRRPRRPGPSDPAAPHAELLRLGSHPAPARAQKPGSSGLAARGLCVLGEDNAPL
Beta-2 adrenergic receptor (Homo sapiens), sequence (P07550 whole entry, looked up): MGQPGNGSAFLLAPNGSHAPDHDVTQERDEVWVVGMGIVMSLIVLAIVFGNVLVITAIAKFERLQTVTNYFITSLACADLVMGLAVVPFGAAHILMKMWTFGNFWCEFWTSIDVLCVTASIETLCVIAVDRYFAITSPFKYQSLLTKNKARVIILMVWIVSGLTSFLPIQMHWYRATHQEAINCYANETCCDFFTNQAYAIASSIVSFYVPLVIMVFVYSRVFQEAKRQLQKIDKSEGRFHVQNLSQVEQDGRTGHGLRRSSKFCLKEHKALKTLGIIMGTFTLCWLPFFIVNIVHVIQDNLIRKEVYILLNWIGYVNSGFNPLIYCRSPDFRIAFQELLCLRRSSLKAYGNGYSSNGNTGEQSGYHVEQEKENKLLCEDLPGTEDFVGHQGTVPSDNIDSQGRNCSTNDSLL
Muscarinic acetylcholine receptor M1 (Homo sapiens), sequence (P11229 whole entry, looked up): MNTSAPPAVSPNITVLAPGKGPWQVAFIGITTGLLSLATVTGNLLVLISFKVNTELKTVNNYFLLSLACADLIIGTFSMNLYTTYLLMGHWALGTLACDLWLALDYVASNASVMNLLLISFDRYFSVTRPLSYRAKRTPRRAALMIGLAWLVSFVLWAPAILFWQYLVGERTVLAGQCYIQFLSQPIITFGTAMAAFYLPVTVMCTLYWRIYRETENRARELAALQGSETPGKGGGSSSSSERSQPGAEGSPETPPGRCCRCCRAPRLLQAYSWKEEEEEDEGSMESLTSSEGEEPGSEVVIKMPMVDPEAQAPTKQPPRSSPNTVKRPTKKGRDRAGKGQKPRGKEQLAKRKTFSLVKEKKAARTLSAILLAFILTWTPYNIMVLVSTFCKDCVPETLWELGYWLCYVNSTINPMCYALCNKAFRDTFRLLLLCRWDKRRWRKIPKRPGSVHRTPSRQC
Gonadotropin-releasing hormone receptor (Homo sapiens), sequence (P30968 whole entry, looked up): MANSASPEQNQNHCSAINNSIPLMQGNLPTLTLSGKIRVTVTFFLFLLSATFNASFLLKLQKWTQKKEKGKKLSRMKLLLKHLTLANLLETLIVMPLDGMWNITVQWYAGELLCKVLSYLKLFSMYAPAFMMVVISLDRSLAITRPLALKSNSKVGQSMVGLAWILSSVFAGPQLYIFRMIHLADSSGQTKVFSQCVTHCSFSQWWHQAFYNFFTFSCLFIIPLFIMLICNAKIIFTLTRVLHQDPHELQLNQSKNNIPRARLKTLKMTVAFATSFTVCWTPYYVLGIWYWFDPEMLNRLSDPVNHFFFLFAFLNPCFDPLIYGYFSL
D(2) dopamine receptor (Homo sapiens), sequence (P14416 whole entry, looked up): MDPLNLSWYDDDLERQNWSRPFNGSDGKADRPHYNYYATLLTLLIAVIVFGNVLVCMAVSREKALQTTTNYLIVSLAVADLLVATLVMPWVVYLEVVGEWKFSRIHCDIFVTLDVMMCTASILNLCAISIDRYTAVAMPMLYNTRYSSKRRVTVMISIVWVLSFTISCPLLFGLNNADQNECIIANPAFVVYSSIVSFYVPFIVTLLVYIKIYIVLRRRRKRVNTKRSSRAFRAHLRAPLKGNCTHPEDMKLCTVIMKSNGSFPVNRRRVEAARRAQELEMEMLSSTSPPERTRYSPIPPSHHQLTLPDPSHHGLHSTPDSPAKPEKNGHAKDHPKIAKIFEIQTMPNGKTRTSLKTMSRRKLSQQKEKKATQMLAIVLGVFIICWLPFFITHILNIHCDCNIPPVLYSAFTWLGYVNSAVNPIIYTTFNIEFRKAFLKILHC

On to `C[C@H]1[C@@H](c2ccccc2)NC(=O)N1C`, for which the Potency result in assay [1], in [2], in [3], in assay [4], in [5] and in [6] was “inactive” in each case. Also, the Potency entry in assay [7], in assay [8], in [9], in assay [10], in assay [11] and in assay [12] was “inactive” each time. Also, the Potency result in assay [13], in assay [14], in assay [15] and in [16] was “inactive” each time.

Take `NC(CCC(=O)O)C(=O)O` (stereo not given): the Potency entry in assay [1], in assay [2], in assay [3], in assay [4], in assay [5] and in assay [6] was “inactive” each time. The Potency result in assay [7], in assay [8], in assay [9], in [10], in assay [11] and in assay [12] was “inactive” throughout. Further, the Potency result in assay [14] and in [15] was “inactive” in each case.

`C=CCOCC(O)CS(=O)(=O)O` (stereo not given): in assay [1], the Potency is 0.196 µM (active). For the same molecule, the Potency entry in assay [2], in assay [3], in assay [4], in [5], in [6] and in assay [7] was “inactive” throughout. Also, the Potency entry in [8], in assay [9], in assay [10], in [11], in assay [12] and in assay [13] was “inactive” in each case. Moreover, the Potency result in assay [14], in assay [15] and in assay [16] was “inactive” throughout.

Take `S=c1[nH]c2ccccc2s1`: the Potency in [1] was 21.7 µM (active); in [12], 48.6 µM (active). The Potency result in assay [2], in assay [3], in [4], in assay [17], in assay [9] and in [11] was “inactive” throughout.

With `CC(CCc1ccc2c(c1)OCO2)NN` (stereo not given), the Potency result in assay [1], in assay [2], in assay [3], in assay [4], in assay [5] and in assay [6] was “inactive” each time. The Potency entry in [7], in assay [8], in assay [9], in assay [10], in [11] and in [12] was “inactive” each time. Also, the Potency result in assay [13], in assay [14], in assay [18] and in [15] was “inactive” each time.

`O=C1CCCCCCCCCCCC(=O)OCCO1`: the Potency result in [1], in assay [2], in assay [3], in [4], in assay [5] and in assay [6] was “inactive” each time. Further, the Potency entry in assay [7], in [8], in assay [10], in assay [11], in [14] and in assay [15] was “inactive” each time. Further, the Potency entry in assay [16] is “inactive”. The Potency in assay [9] is 5.49 µM (active).

For `CCC(=O)C1CC(C(C)C)CC=C1C` (stereo not given), the Potency entry in assay [1], in assay [2], in [3], in assay [4], in assay [5] and in assay [6] was “inactive” in each case. Also, the Potency result in [7], in assay [8], in assay [9], in assay [10], in [12] and in assay [13] was “inactive” throughout. For the same molecule, the Potency result in assay [14] and in [16] was “inactive” throughout.

Take `Cc1ccc(Br)cc1`: the Potency result in assay [1], in [2], in assay [3], in assay [4], in assay [5] and in assay [6] was “inactive” in each case. The Potency entry in [7], in assay [8], in assay [9], in assay [11], in [12] and in assay [13] was “inactive” throughout. The Potency result in assay [14], in assay [15] and in [16] was “inactive” in each case.

Take `O=[N+]([O-])c1nccn1CO[C@@H](CO)[C@H](O)CO`: the Potency entry in [1], in assay [2], in assay [3], in [4], in [5] and in assay [6] was “inactive” each time. Moreover, the Potency result in assay [7], in [8], in [9], in [10], in assay [11] and in assay [12] was “inactive” each time. The Potency result in assay [13], in assay [14], in assay [18], in assay [15] and in assay [16] was “inactive” throughout.
